This note sets out measurements from PubChem BioAssay (NCATS).

Results filed as inconclusive are left out. Where a call stands in place of a potency, no number is given. Calls of active or inactive are those of the source. Calls follow the shape of the dose curve; as a rule, active = well fitted inhibition curve with a large enough effect; inconclusive = small, poorly fitted or top-dose-only effect; inactive = flat fitted curve, though single readings scatter.
Potency is read from the fitted curve at half-maximal effect.

This assay deals with DFO2036. Briefly: qHTS profiling for inhibitors of Plasmodium falciparum proliferation (AID 504749). Also: nearly all actives have a fitted effect of over 60% in size. To be noted: P. falciparum in erythrocytes, SYBR Green DNA, 72 h; series mostly up to 28.7 µM. The procedure, abridged:
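P. falciparum-infected erythrocytes (0.3% parasitemia, 2.5% hematocrit) incubated with compound 72 h at 37 C, 5% CO2. Parasite DNA detected by SYBR Green after lysis, overnight at room temperature; normalised to 0.29 uM artemisinin and DMSO.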
(qHTS replaces the single test concentration by a dilution series.)
Take `C#C[C@]1(O)CC[C@H]2[C@@H]3CCc4cc(OC)ccc4[C@H]3CC[C@@]21C`: the Potency entry is “inactive”.
For `CCCCNC(=O)NS(=O)(=O)c1ccc(N)cc1` the value was “inactive”.
Take `Nc1ccc(C(=O)NCC(=O)O)cc1`: the Potency result was “inactive”.
In the case of `OC1C(O)C(O)C(O)C(O)C1O` (stereo not given), the Potency result is “inactive”.
For `O=S(=O)(O)c1ccc(O)cc1` the value was “inactive”; for `COc1cc(C(=O)NCc2ccc(OCCN(C)C)cc2)cc(OC)c1OC`, “inactive”.
For `COc1cc(C)nc(-n2nc(C)cc2OC)n1` the value was “inactive”.
For `CC(=O)Oc1ccc(C)cc1` the value was “inactive”; for `CC(=O)NC(=O)c1ccccc1O`, “inactive”; for `FC(F)(F)C(F)(F)C(F)(F)C(F)(F)C(F)(F)C(F)(F)C(F)(F)C(F)(F)Br`, “inactive”.
As to `c1ccc(-c2nc[nH]c2-c2ccccc2)cc1`, the Potency entry was “inactive”.
For `CCNC(=O)NCc1cccc(Cl)c1`, the Potency entry was “inactive”.
Turning to `O=C(O)Cc1csc(-c2ccc(Cl)cc2)n1`, the Potency entry was “inactive”.
`Nc1nc(-c2ccccc2)c(Br)c(=O)[nH]1`: the Potency result is “inactive”.
Take `O=c1[nH]c(=O)n([C@H]2C[C@H](O)[C@@H](CO)O2)cc1F`: the Potency result was “inactive”.
With `CC(=O)Nc1ncc([N+](=O)[O-])s1`, the Potency entry was “inactive”.
In the case of `Cc1cccc(C)c1NC(=O)CN1CCCCCC1`, the Potency entry was “inactive”.
For the compound `CC[C@H](c1ccc(O)cc1)[C@@H](CC)c1ccc(O)cc1`, the Potency entry is “inactive”.
On to `Cc1c(-c2ccccc2)oc2c(C(=O)OCCN3CCCCC3)cccc2c1=O`, for which the Potency entry was “inactive”.
Consider `CCCCCCCCCCCCCCCCO`, for which the Potency entry is “inactive”.
For `Oc1ccccc1C=NCc1ccccc1` the value was “inactive”.
For the compound `CCN(CC)CCNC(=O)COc1ccc(OC)cc1`, the Potency result is “inactive”.
As for `COc1cc(N)c(Cl)cc1C(=O)NC1CCN(Cc2ccccc2)CC1`, the Potency entry was “inactive”.
With `Cc1cc(NS(=O)(=O)c2ccc(N)cc2)nc(C)n1`, the Potency entry was “inactive”.
As for `CC(=O)OC[C@H]1O[C@@H](n2ncc(=O)[nH]c2=O)[C@H](OC(C)=O)[C@@H]1OC(C)=O`, the Potency entry was “inactive”.
In the case of `CCOc1ccccc1OCCN[C@H](C)Cc1ccc(OC)c(S(N)(=O)=O)c1`, the Potency result is “inactive”.
Under `O=C(NCCc1c[nH]c2ccccc12)c1cccnc1` stands “inactive”; under `Cc1ccccc1OCC(O)CO` (stereo not given), “inactive”; under `Cc1cc(C)cc(OCC2CNC(=O)O2)c1` (stereo not given), “inactive”.
Under `CCOc1cc(OCC)c(C(=O)CCC(=O)O)cc1OCC` stands “inactive”; under `N#CCC(=O)NN`, “inactive”.
Under `O=C(O)C(Cc1cc(I)c(O)c(I)c1)c1ccccc1` (stereo not given) stands “inactive”; under `CCCCCCCC/C=C\CCCCCCCCN`, “inactive”.
`CC1=C(C(=O)O)N2C(=O)[C@@H](NC(=O)[C@H](N)c3ccccc3)[C@H]2SC1`: the Potency entry is “inactive”.
Regarding `CCN(CC)CCNc1ccc(CO)c2sc3ccccc3c(=O)c12`, the Potency was 447 nM (active).
Take `Cl/C(=C\n1cncn1)c1ccc(Cl)cc1Cl`: the Potency result was “inactive”.
On to `CCCCCCCCCCCCCCCC(=O)O`, for which the Potency entry was “inactive”.
Under `CC(C)CCCC(C)N` (stereo not given) stands “inactive”; under `CCOC(=O)c1ccc(N)cc1`, “inactive”.
As for `Cc1c[nH]c2ccccc12`, the Potency entry was “inactive”.
